According to PMC7862700, “An all-to-all approach to the identification of sequence-specific readers for epigenetic DNA modifications on cytosine”:

Key:
Test in all cases: DAPPL (digital affinity profiling via proximity ligation, sequencing); 10 mM Tris-HCl pH 7.5, 50 mM NaCl, 1 mM DTT, 4% glycerol, room temperature, 30 min; GST-TFs on glutathione beads, 16-mer random dsDNA library, 0.1% formaldehyde crosslink after washing; high values mean tight binding
[1] = biological target: T1, FLI1 (Homo sapiens, UniProt Q01543 1-452); settings: protein: recombinant; tags: N-terminal GST; dsDNA, one strand shown
T1 sequence: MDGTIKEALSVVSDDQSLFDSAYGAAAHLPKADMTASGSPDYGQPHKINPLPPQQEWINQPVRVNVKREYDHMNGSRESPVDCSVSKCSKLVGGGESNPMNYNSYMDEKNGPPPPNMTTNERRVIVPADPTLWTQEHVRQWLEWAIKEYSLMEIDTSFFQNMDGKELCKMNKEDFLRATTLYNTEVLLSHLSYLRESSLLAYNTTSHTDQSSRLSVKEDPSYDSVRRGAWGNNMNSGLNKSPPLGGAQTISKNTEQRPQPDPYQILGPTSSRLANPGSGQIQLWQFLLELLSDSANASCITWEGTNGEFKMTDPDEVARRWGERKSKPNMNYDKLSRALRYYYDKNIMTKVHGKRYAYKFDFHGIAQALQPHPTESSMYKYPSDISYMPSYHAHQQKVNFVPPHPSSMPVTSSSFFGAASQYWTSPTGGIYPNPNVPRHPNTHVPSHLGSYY
Summary of the method: (§1)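 Human transcription factors carrying a GST fusion were produced in yeast, bound to glutathione beads, tagged with DNA barcodes and pooled together with a tag-only sample. Each pool was held with 200 nmole of a random double-stranded 16-mer DNA library in Tris/NaCl/DTT/glycerol buffer for 30 min at room temperature, then washed, crosslinked in 0.1% formaldehyde, proximity-ligated with BsaI/T4 ligase (1 h, 37 °C), PCR-amplified and sequenced on an Illumina NextSeq500. Binding signal is the read frequency of each hexamer for a given factor divided by its frequency in the tag-only sample.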

[2] = biological target: T2, ELK1 (Homo sapiens, UniProt P19419 1-428); settings: protein: recombinant; tags: N-terminal GST; dsDNA, one strand shown
T2 sequence: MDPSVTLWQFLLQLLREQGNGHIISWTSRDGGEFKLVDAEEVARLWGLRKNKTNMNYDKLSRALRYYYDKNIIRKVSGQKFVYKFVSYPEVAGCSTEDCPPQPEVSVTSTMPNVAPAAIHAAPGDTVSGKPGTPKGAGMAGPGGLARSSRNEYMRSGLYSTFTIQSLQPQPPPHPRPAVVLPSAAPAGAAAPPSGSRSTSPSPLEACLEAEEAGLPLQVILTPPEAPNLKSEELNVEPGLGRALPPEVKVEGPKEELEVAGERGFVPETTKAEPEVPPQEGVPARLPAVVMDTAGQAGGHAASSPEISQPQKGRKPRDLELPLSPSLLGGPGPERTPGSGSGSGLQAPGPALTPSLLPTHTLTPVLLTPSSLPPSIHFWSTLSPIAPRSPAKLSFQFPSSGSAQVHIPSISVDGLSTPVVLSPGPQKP
Summary of the method: as §1

[3] = biological target: T3, GABPA (Homo sapiens, UniProt Q06546 1-454); settings: protein: recombinant; tags: N-terminal GST; dsDNA, one strand shown
T3 sequence: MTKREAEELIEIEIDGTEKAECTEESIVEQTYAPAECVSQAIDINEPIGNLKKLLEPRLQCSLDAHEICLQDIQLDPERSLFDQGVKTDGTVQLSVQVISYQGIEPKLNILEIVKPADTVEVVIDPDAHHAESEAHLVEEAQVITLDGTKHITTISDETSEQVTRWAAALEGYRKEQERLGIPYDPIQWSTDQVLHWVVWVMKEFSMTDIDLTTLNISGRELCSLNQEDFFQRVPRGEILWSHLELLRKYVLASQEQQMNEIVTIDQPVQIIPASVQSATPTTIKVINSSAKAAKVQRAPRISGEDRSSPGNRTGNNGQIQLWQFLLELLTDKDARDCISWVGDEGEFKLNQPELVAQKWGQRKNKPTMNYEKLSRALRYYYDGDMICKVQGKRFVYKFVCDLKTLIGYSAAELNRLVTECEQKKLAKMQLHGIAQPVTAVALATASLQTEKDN
Summary of the method: as §1

[4] = biological target: T4, ERG (Homo sapiens, UniProt P11308 1-479); settings: protein: recombinant; tags: N-terminal GST; dsDNA, one strand shown
T4 sequence: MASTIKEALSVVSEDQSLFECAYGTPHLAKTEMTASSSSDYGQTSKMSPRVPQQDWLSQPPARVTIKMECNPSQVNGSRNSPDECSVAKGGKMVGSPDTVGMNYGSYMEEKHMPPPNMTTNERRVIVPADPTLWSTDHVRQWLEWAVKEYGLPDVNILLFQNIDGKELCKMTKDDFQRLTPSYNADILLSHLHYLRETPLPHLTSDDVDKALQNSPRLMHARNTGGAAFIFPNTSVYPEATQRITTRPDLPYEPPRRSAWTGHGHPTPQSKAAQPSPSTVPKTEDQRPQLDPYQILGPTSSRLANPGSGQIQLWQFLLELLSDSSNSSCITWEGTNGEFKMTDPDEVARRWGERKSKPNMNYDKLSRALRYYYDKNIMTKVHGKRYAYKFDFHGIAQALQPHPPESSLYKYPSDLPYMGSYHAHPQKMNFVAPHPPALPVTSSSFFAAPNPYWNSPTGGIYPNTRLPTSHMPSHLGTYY
Summary of the method: as §1

[5] = biological target: ELF1 (Homo sapiens, UniProt P32519 1-619); settings: protein: recombinant; tags: N-terminal GST; dsDNA, one strand shown
Sequence of ELF1 (P32519 whole entry): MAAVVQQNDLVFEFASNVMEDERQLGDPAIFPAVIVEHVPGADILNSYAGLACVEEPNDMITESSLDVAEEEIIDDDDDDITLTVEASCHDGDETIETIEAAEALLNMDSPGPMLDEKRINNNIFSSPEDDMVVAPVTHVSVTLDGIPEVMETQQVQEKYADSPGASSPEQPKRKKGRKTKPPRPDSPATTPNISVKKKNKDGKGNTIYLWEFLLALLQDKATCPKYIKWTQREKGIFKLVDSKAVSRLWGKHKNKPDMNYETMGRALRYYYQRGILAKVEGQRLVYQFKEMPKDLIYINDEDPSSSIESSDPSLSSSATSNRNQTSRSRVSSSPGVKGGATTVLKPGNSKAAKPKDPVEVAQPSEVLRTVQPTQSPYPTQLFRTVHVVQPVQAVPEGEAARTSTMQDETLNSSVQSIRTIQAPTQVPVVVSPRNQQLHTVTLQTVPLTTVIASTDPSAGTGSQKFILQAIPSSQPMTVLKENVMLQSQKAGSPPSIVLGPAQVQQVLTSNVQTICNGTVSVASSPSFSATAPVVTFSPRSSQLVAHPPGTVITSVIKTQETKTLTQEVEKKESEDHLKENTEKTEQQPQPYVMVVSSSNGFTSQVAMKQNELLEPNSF
Summary of the method: as §1

[6] = biological target: T5, EHF (Homo sapiens, UniProt Q9NZC4 1-300); settings: protein: recombinant; tags: N-terminal GST; dsDNA, one strand shown
T5 sequence: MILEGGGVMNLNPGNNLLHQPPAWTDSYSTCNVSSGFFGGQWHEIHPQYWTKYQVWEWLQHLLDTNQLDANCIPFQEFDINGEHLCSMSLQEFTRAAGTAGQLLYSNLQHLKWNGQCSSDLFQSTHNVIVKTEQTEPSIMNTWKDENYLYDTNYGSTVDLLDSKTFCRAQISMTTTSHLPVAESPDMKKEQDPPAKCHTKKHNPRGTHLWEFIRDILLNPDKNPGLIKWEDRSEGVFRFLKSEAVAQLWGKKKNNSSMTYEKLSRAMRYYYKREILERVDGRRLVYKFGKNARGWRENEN
Summary of the method: as §1

[7] = biological target: SPI1 (Homo sapiens, UniProt P17947 1-270); settings: protein: recombinant; tags: N-terminal GST; dsDNA, one strand shown
Summary of the method: as §1

[8] = biological target: SPIB (Homo sapiens, UniProt Q01892 1-262); settings: protein: recombinant; tags: N-terminal GST; dsDNA, one strand shown
Sequence of SPIB (Q01892 whole entry): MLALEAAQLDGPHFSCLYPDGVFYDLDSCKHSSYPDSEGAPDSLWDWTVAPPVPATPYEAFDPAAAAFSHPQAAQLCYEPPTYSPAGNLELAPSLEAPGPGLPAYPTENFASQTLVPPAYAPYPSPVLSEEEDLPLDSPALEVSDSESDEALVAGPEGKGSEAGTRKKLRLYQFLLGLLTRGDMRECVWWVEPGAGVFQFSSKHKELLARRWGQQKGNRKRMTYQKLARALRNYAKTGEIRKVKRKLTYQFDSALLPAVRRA
Summary of the method: as §1

[9] = biological target: T6, ELK3 (Homo sapiens, UniProt P41970 1-407); settings: protein: recombinant; tags: N-terminal GST; dsDNA, one strand shown
T6 sequence: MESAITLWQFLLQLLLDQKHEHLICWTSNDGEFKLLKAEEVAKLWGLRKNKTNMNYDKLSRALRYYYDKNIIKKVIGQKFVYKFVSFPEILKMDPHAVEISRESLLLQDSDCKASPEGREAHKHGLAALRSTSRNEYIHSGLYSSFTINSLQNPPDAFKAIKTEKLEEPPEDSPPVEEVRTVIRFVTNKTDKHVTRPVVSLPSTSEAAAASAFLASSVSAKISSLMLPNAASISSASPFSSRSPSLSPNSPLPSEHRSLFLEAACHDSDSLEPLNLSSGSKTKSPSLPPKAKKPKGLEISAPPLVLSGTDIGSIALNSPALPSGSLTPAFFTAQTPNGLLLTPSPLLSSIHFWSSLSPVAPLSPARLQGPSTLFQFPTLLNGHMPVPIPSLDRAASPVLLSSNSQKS
Summary of the method: as §1

[10] = biological target: T7, FEV (Homo sapiens, UniProt Q99581 1-238); settings: protein: recombinant; tags: N-terminal GST; dsDNA, one strand shown
T7 sequence: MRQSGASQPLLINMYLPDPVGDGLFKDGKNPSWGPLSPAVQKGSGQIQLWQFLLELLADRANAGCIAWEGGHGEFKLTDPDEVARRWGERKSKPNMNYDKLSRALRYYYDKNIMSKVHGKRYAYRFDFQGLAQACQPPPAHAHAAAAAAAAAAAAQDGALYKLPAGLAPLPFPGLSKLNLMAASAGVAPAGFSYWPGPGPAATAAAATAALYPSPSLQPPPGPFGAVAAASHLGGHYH
Summary of the method: as §1

[11] = biological target: ETV5 (Homo sapiens, UniProt P41161 1-510); settings: protein: recombinant; tags: N-terminal GST; dsDNA, one strand shown
Sequence of ETV5 (P41161 whole entry): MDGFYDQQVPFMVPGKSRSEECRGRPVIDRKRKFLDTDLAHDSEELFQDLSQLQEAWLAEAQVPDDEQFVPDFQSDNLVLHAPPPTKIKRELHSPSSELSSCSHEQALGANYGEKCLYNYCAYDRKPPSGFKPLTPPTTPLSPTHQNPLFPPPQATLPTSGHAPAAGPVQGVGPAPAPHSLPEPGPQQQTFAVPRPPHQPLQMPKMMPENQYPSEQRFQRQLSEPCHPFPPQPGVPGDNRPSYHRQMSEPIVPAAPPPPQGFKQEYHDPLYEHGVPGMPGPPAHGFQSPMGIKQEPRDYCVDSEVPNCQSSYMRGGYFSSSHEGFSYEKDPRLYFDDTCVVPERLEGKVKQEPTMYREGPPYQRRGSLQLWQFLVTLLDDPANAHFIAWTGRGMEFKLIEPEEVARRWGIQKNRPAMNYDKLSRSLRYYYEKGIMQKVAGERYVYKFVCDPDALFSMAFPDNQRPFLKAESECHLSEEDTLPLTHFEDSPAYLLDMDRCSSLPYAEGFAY
Summary of the method: as §1

[12] = biological target: HSF1 (Homo sapiens, UniProt Q00613 1-529); settings: protein: recombinant; tags: N-terminal GST; chain copies: 3; dsDNA, one strand shown
Sequence of HSF1 (Q00613 whole entry): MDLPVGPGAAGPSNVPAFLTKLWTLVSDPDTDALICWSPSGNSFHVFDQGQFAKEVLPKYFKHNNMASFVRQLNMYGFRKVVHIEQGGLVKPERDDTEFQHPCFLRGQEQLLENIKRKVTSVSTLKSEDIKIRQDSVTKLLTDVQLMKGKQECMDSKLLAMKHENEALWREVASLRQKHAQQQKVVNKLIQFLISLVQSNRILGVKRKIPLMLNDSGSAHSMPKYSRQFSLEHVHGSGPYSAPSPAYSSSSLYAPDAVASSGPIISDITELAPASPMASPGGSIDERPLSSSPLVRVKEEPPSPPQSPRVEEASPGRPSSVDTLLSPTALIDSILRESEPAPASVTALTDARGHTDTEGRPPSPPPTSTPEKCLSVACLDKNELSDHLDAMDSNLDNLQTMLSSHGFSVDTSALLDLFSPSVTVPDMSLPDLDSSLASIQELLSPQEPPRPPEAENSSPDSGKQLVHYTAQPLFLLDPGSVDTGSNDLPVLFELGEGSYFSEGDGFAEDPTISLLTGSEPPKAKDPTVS
Summary of the method: as §1

[13] = biological target: T8, SPIC (Homo sapiens, UniProt Q8N5J4 1-248); settings: protein: recombinant; tags: N-terminal GST; dsDNA, one strand shown
T8 sequence: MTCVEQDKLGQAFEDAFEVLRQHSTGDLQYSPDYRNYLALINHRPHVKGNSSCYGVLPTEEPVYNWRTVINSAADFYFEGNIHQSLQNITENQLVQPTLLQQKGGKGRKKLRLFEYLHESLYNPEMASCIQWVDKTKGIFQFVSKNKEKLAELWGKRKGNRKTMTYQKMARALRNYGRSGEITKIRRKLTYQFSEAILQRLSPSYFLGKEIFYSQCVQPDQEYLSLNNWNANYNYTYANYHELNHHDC
Summary of the method: as §1

[14] = biological target: ELF4 (Homo sapiens, UniProt Q99607 1-663); settings: protein: recombinant; tags: N-terminal GST; dsDNA, one strand shown
Sequence of ELF4 (Q99607 whole entry): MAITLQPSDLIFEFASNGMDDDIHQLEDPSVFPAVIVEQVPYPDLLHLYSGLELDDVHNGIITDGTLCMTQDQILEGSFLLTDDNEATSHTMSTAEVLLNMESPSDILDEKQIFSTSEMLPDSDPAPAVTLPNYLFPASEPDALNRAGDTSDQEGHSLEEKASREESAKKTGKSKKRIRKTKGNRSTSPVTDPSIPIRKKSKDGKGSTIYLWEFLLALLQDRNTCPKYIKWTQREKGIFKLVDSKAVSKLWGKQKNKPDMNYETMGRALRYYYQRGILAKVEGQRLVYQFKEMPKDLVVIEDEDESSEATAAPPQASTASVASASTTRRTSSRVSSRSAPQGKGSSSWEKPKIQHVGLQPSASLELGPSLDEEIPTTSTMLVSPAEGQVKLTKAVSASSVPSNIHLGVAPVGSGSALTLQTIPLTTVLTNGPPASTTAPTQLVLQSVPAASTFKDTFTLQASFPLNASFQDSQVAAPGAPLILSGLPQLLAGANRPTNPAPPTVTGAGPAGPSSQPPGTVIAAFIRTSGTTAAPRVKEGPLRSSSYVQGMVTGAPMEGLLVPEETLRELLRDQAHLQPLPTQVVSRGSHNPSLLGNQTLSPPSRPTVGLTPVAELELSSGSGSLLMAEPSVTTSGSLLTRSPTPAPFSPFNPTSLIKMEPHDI
Summary of the method: as §1

[15] = biological target: T9, ELK4 (Homo sapiens, UniProt P28324-2 1-405); settings: protein: recombinant; tags: N-terminal GST; dsDNA, one strand shown
T9 sequence: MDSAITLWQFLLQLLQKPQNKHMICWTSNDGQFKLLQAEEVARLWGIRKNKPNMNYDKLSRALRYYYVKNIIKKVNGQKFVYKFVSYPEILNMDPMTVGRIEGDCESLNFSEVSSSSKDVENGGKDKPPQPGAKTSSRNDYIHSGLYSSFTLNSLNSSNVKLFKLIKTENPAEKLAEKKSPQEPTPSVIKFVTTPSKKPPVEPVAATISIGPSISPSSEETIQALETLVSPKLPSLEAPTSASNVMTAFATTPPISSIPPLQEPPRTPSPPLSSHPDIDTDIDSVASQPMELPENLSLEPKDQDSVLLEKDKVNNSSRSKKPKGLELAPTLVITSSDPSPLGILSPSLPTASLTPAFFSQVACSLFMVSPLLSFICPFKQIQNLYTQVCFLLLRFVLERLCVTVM
Summary of the method: as §1

[16] = biological target: T10, ETV2 (Homo sapiens, UniProt O00321 1-342); settings: protein: recombinant; tags: N-terminal GST; dsDNA, one strand shown
T10 sequence: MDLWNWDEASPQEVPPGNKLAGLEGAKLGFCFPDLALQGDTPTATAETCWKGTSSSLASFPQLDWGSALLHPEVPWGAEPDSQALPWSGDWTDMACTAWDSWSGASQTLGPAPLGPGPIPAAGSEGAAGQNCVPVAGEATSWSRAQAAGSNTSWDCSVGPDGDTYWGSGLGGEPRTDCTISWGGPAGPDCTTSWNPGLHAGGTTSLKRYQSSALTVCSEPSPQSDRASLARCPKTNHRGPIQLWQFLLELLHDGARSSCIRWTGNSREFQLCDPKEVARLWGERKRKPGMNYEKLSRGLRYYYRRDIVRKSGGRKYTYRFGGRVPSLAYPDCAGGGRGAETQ
Summary of the method: as §1

[17] = biological target: T11, ELF3 (Homo sapiens, UniProt P78545 1-371); settings: protein: recombinant; tags: N-terminal GST; dsDNA, one strand shown
T11 sequence: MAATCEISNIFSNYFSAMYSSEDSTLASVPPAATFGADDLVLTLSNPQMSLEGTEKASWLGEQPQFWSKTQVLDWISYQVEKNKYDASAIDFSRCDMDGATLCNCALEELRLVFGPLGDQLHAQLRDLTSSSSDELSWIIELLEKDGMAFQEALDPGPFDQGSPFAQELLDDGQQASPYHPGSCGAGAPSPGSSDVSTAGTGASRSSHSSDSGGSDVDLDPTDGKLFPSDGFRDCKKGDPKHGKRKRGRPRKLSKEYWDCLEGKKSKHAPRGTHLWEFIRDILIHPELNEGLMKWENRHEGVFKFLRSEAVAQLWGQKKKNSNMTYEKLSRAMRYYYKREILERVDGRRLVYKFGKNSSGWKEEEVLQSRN
Summary of the method: as §1

[18] = biological target: CRX (Homo sapiens, UniProt O43186 1-299); settings: protein: recombinant; tags: N-terminal GST; dsDNA, one strand shown
Sequence of CRX (O43186 whole entry): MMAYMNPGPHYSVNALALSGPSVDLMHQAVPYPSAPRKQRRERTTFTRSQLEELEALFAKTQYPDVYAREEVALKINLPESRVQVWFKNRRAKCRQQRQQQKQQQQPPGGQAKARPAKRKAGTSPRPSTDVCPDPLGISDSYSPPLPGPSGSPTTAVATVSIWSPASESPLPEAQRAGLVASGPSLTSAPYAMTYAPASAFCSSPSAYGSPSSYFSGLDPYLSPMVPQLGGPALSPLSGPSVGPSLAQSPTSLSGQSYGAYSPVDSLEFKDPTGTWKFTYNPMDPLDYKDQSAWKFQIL
Summary of the method: as §1

[19] = biological target: ETV1 (Homo sapiens, UniProt P50549 1-477); settings: protein: recombinant; tags: N-terminal GST; dsDNA, one strand shown
Sequence of ETV1 (P50549 whole entry): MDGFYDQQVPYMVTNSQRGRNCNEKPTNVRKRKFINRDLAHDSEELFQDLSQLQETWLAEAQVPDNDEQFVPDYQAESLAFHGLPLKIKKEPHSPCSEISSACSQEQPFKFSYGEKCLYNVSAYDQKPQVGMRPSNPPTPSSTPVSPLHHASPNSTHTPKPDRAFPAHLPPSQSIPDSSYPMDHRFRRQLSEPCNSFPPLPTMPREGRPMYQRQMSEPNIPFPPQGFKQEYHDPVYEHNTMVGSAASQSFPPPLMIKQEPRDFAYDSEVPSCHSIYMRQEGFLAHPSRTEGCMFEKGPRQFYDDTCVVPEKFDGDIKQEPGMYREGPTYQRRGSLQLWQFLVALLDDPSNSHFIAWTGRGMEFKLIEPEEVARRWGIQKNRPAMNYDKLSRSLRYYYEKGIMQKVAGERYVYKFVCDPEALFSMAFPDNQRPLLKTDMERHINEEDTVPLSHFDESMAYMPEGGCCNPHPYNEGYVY
Summary of the method: as §1

TTTATA
binding signal [1]: 1.32 fold enrichment (6-mer frequency, TF over GST control)
binding signal [2]: 1.27 fold enrichment (6-mer frequency, TF over GST control)
binding signal [3]: 1.36 fold enrichment (6-mer frequency, TF over GST control)
binding signal [4]: 1.29 fold enrichment (6-mer frequency, TF over GST control)
binding signal [5]: 1.23 fold enrichment (6-mer frequency, TF over GST control)
binding signal [6]: 1.4 fold enrichment (6-mer frequency, TF over GST control)
binding signal [7]: 1.34 fold enrichment (6-mer frequency, TF over GST control)
binding signal [8]: 1.33 fold enrichment (6-mer frequency, TF over GST control)
binding signal [9]: 1.28 fold enrichment (6-mer frequency, TF over GST control)
binding signal [10]: 1.28 fold enrichment (6-mer frequency, TF over GST control)
binding signal [11]: 1.24 fold enrichment (6-mer frequency, TF over GST control)
binding signal [12]: 1.54 fold enrichment (6-mer frequency, TF over GST control)
binding signal [13]: 1.37 fold enrichment (6-mer frequency, TF over GST control)
binding signal [14]: 1.36 fold enrichment (6-mer frequency, TF over GST control)
binding signal [15]: 1.37 fold enrichment (6-mer frequency, TF over GST control)
binding signal [16]: 1.26 fold enrichment (6-mer frequency, TF over GST control)
binding signal [17]: 1.36 fold enrichment (6-mer frequency, TF over GST control)
binding signal [18]: 2.05 fold enrichment (6-mer frequency, TF over GST control)
binding signal [19]: 1.31 fold enrichment (6-mer frequency, TF over GST control)
